# Only some compounds are listed: those with a hit (about 5.9% of all), similar ones and a draw of the others.
# LANA-H2B inh: blockers of LANA interaction with H2A/H2B – biochemical, FP readout, HTS, primary screen; Protein LANA1 (Human herpesvirus 8 type P (isolate GK18)), Q9QR71; cell-free LANA-H2A/H2B peptide, fluorescence polarization; inhibition, % (concentration not given with the values); 320,000 compounds, 0.6% hits; in the data active means inhibition mostly above about 10%, no sharp cut-off; inactive means mostly below about 6.7%
# PRMT1 FP inh: PRMT1 methyltransferase inhibitors, primary screen, biochemical, fluorescence polarization; recombinant PRMT1, activity-based probe fluorescence polarization; inhibition, % at 2.79 µM; 370,000 compounds, 1.3% hits; AID 652257, 2013;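 active means inhibition above about 21% made by adding two undisclosed values, limit read from the data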
# Target sequence (Q99873 whole entry, looked up): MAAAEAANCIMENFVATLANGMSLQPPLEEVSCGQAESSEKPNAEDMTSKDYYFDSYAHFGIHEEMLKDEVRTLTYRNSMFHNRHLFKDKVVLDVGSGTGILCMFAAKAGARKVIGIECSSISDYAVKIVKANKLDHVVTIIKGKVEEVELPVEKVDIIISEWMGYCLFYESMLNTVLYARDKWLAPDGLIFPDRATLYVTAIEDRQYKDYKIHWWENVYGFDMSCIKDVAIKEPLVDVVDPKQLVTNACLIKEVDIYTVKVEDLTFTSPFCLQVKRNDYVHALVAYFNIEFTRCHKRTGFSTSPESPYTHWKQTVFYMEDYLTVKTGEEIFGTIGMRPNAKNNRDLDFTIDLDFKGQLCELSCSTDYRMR
# rCAG binder: binders of r(CAG) RNA repeats, primary screen, biochemical, fluorescence | r(CAG) RNA repeat, TO-PRO-1 dye displacement fluorescence | inhibition, % at 3 µM | 370,000 compounds, 1.3% hits | AID 651821, 2012;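 active means inhibition above the plate cutoff, the mean of all test compounds on that plate plus 3 SD, cut at about 35% in these data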;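 further: 0% = DMSO alone and 100% = 100 µM mitoxantrone as full dye displacement; higher means more dye released from RNA so lower well fluorescence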
# ABHD5 PLIN5 PPI: ABHD5-PLIN5 interaction inhibitors, primary screen, cell lysate, split luciferase complementation, luminescence; inhibition, % at 4 µM; AID 602281, 2012; 360,000 compounds, 0.78% hits; Perilipin-5 (Homo sapiens) + 1-acylglycerol-3-phosphate O-acyltransferase ABHD5 (Homo …; Split G. princeps luciferase complementation, 4 h;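 active means inhibition above the mean inhibition across every tested compound plus 3 SD, cut at about 22% in these data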;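 further: 0% = DMSO only wells and the 100% control is not disclosed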
# ALR H2O2 inh: inhibitors of human ALR sulfhydryl oxidase, primary screen, biochemical, H2O2 detection, HRP-luminol luminescence, single point. FAD-linked sulfhydryl oxidase ALR (Homo sapiens), P55789. 290,000 compounds, 3.8% hits. inhibition, % (test concentration not listed). purified ALR, DTT oxidation;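 active means mean replicate inhibition above about 79%, with every replicate also reaching it, limit read from the data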
# Target sequence (P55789 whole entry, looked up): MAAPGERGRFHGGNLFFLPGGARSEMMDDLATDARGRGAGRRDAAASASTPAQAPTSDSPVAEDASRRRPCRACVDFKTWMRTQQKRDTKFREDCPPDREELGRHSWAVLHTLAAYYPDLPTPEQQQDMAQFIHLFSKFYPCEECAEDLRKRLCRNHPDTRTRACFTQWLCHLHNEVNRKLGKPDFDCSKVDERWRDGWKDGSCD
# Rtt109 HAT inh: inhibitors of C. albicans Rtt109/Vps75 HAT, primary screen, biochemical, ThioGlo CoA-SH fluorescence, plate reader. Histone acetyltransferase RTT109 (Candida albicans (strain SC5314 / ATCC MYA-2876)), …. 330,000 compounds, 0.16% hits. inhibition, % at 34.9 µM. purified Rtt109/Vps75, 4 h. AID 540336, 2011;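 active means inhibition of at least 50% in every replicate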
# rCAG bind conf: small molecules binding CAG repeat RNA – biochemical, fluorescence, confirmation; shares compounds with rCAG binder; r(CAG) RNA repeat, TO-PRO-1 dye displacement fluorescence; inhibition, % at 3 µM; 4,300 compounds, 70% hits; AID 652065, 2013;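 active means inhibition above a per-plate cutoff, the mean inhibition of sample wells plus 3 SD, cut at about 35% in these data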;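 further: loss of TO-PRO-1 fluorescence as compound displaces dye from 1x1 AA loop RNA; 0% = DMSO only wells and 100% = 100 µM mitoxantrone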
# DNA CAG counter: displacement of TO-PRO-1 from CAG DNA duplex, counter-screen for rCAG RNA repeat binder project, biochemical, fluorescence, TO-PRO-1 dye, d(CAG) DNA oligo. AID 652068, 2013. shares compounds with rCAG binder. inhibition, % at 3 µM. d(CAG) DNA oligo TO-PRO-1 dye displacement. 4,300 compounds, 94% hits;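 active means inhibition above its plate's cutoff, the mean test-well inhibition plus 3 SD, cut at about 4.8% in these data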;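 further: 0% = DNA dye mix with DMSO and 100% = 100 µM mitoxantrone; hits displace the dye from DNA and so lower well fluorescence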
# * hit, by the source's call; ? = inconclusive; nt = not tested or not shown.
SMILES,LANA-H2B inh,PRMT1 FP inh,rCAG binder,ABHD5 PLIN5 PPI,ALR H2O2 inh,Rtt109 HAT inh,rCAG bind conf,DNA CAG counter
O=C(Nc1cccc(Cl)c1)C1=CC=CN2CCS(=O)(=O)N=C12,-6,-2,1,-6,nt,4,nt,nt
CCOc1cc(C(=O)Nc2ccc(S(=O)(=O)Nc3nnc(CC)s3)cc2)cc(OCC)c1OCC,-2,-1,63*,-2,-2,1,67*,28*
O=C(/C=C/[C@H]1O[C@@H](n2ccc(=O)[nH]c2=O)[C@H](O)[C@@H]1O)NCCN1CCCCC1,nt,7,2,5,nt,nt,nt,nt
Cc1c(Cl)cccc1NC(=O)CSc1sc2c(O)cc(=O)[nH]c2c1C#N,4,1,39*,-1,?,1,16,5.8*
COc1cc(/C=C2/C(=O)NN(c3ccc(Cl)cc3)C2=O)cc(OC)c1O,1,16,37*,-9,19,3,13,4.5*
N#Cc1cccc(NC(=O)COC(=O)c2cc(S(=O)(=O)Nc3ccccc3Cl)ccc2O)c1,-8,-2,52*,-11,-1,6,45*,15*
COC(=O)c1cc(=O)nc2sc3cc(OC)ccc3n12,1,10,4,0,0,6,nt,nt
CCCCNC(=O)C1(C)CCC(=O)N1c1cc(C(C)(C)C)nn1C (stereo not drawn),nt,1,0,3,nt,nt,nt,nt
COc1ccccc1N(Cc1ccccc1)S(=O)(=O)c1cccc(C(=O)Nc2cc(C)ccn2)c1,0,1,4,-7,-3,-2,nt,nt
CCOc1cc(C(=O)Nc2ccc(S(=O)(=O)Nc3cc(C)on3)cc2)cc(OCC)c1OCC,-1,0,41*,-6,6,-7,34,8.4*
CCOc1ccccc1Nc1nnc(SCC(=O)NC(Cc2c[nH]c3ccccc23)C(=O)O)s1 (stereo not drawn),6,-2,39*,-7,53,6,33,10*
O=C(CSC1=NS(=O)(=O)c2cc(Cl)ccc2N1)Nc1ccccc1F,nt,3,59*,8,nt,0,35,6.8*
CC1(C)CC(=O)C(C2C3=C(CC(C)(C)CC3=O)OC3=C2C(=O)CC(C)(C)C3)=C(O)C1,1,-5,44*,3,-6,-18,2,1
COc1cccc(/C=N/NC(=O)CNC(=O)c2ccco2)c1O,-1,3,-1,-1,63,8,nt,nt
COC(=O)C[C@@H]1CC[C@@H]2[C@@H](COc3ccc(NC(=O)Nc4ccccc4)cc3C(=O)N2C)O1,nt,0,4,nt,nt,nt,nt,nt
O=C(CCN1C(=O)S/C(=C\c2ccc(F)cc2)C1=O)Nc1ccc(C(=O)O)c(O)c1,1,5,68*,18,7,20,43*,11*
COC(=O)c1c(-c2ccc(C)cc2)csc1NC(=O)C1CC=CCC1C(=O)O (stereo not drawn),-6,8,38*,-6,46,7,38*,8.5*
Cc1ccc(S(=O)(=O)N2[C@@H](c3ccc(Cl)cc3)C(C(=O)O)=CC[C@H]2c2cccc(Cl)c2)cc1,-5,1,13,7,6,27,nt,nt
CCc1ccc(-n2c(=S)sc3c(=O)n(-c4ccccc4)c(SCC(=O)O)nc32)cc1,5,7,41*,-4,nt,-6,32,6.9*
Cc1ccccc1S(=O)(=O)Nc1nc2ccccc2nc1N1CCc2ccccc2C1,6,1,35*,2,-3,-4,45*,15*
COc1cc(/C=N/NC(=O)Nc2ccccc2)ccc1OC(C)=O,1,-1,-4,-1,-2,13,nt,nt
OC(Cc1ccccc1)c1ncc(-c2ccc3ccccc3c2)[nH]1 (stereo not drawn),nt,nt,nt,-20,nt,nt,nt,nt
Cc1ccccc1N(C)C(=O)CN1CCN(c2nc(-c3ccccc3)cs2)CC1,nt,2,2,nt,nt,nt,nt,nt
O=[N+]([O-])c1cc(Br)cc(C=Nc2ccc3c(c2)OCO3)c1O,-1,-2,58*,-8,nt,-1,41*,17*
COc1cc(/C=C2\C(=N)N3N=C(C)SC3=NC2=O)cc(OC)c1OCCOc1ccccc1C,3,-2,14,-3,-2,-5,nt,nt
SMILES,LANA-H2B inh,PRMT1 FP inh,rCAG binder,ABHD5 PLIN5 PPI,ALR H2O2 inh,Rtt109 HAT inh,rCAG bind conf,DNA CAG counter
COc1ccc(OC(=O)C(C)N2C(=O)c3ccccc3C2=O)cc1 (stereo not drawn),-3,1,-4,5,15,2,nt,nt
COc1cc2c(cc1OC)C(c1ccc(O)cc1)NCC2 (stereo not drawn),-1,-3,2,-1,-2,1,nt,nt
CC1(C(=O)NS(=O)(=O)c2ccc3ccccc3c2)CCN1C(=O)Cc1ccc(-c2ccccc2)cc1 (stereo not drawn),nt,-7,81*,2,nt,nt,77*,36*
COC(=O)c1ccc(CN2CC3CC(c4ccccc4)N4CCCC34C2=O)cc1 (stereo not drawn),nt,0,8,nt,nt,nt,nt,nt
CCN1CCN(CCCNC(=O)C2CCN(c3nnc(-n4cccc4)s3)CC2)CC1,-5,0,-6,-1,-4,0,nt,nt
CCCCc1ccc(S(=O)(=O)NC(=O)C2(C)CCN2C(=O)Cc2ccccc2)cc1 (stereo not drawn),nt,-1,39*,-10,nt,nt,29,4.8*
COc1ccc(Cn2ccc3ccc(-c4ccc5ccn(Cc6ccccc6F)c5c4)cc32)cc1,nt,8,20,nt,nt,nt,nt,nt
CCOc1cc(CC(=O)N[C@@H](CC(C)C)c2ccccc2N2CCCCC2)ccc1C(=O)O,-4,-2,47*,-3,24,29,36*,9.8*
Cc1ccc(OCC(=O)Nc2cc(NC(=O)COc3ccc(C)cc3)cc(C(=O)O)c2)cc1,4,2,70*,2,3,-17,64*,25*
CCOC(=O)[C@@]12CN(C(=O)OC(C)(C)C)CC=C1N(Cc1ccc(OC)cc1)C(=O)[C@H]2CC(=O)NCC1CCCCC1,nt,1,1,nt,nt,nt,nt,nt
Cc1ccc(-c2nc3ccc(C)cn3c2Cc2ccsc2)cc1,nt,-2,6,4,nt,nt,nt,nt
O=C(CCCN1C(=O)C(=Cc2ccc3c(c2)OCO3)SC1=S)Nc1ccc(C(=O)O)c(O)c1,nt,2,77*,16,nt,nt,78*,45*
